Laboratory results from PubChem BioAssay (EPA / NIEHS).
Results filed as inconclusive are left out. Active and inactive are the calls of the source. The calls were made as follows: active = hit-call score of the fitted dose curve at least 0.9, where 1 is the maximum; inconclusive = response in the unintended direction; inactive = score below 0.9.

Assays:
[1] = target: Cellular tumor antigen p53 (Homo sapiens) (UniProt P04637); test: TOX21_p53_BLA_p2_ratio: Tox21 HCT-116 p53 Agonism Beta-lactamase Assay, Ratio, Phase 2 (AID 2283592)
Sequence of Cellular tumor antigen p53 (Homo sapiens) (P04637 whole entry, looked up): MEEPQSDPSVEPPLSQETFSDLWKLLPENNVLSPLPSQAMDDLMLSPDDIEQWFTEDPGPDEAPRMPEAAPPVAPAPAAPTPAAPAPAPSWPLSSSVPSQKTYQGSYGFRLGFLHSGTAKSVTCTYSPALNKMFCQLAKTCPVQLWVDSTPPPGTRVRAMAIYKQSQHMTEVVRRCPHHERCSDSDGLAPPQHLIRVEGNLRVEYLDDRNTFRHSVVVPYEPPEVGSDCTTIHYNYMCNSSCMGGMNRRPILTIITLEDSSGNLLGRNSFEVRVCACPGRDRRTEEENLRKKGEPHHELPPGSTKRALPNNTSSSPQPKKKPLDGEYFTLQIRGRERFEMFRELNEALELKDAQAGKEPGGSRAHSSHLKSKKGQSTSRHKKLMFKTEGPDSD
How it was run: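 An inducible beta-lactamase reporter in HCT116 cells signals p53 pathway activation. After 16 h chemical exposure at 37C, cells load CCF4-AM substrate for 2 h at room temperature; activity is the cleaved/uncleaved emission ratio relative to DMSO.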

[2] = target: Cellular tumor antigen p53 (Homo sapiens) (UniProt P04637); test: TOX21_p53_BLA_p5_ratio: Tox21 HCT-116 p53 Agonism Beta-lactamase Assay, Ratio, Phase 5 (AID 2283599)
How it was run: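 Beta-lactamase reporter ratio (blue 460 nm over green 530 nm, 405 nm excitation) after 2 h CCF4-AM loading, in HCT-116 cells exposed 16 h at 37 C to compounds pinned at 217-fold dilution. Increases relative to DMSO baseline scored.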

[3] = TOX21_p53_BLA_p4_viability: Viability Assessment in the Tox21 HCT-116 p53 Agonism Beta-lactamase Assay, Phase 4 (AID 2283597);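 also: hits lower the luminescence signal meaning cytotoxicity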
How it was run: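 Compound exposure of HCT116 cells lasts 16 h at 37C, 5% CO2, with DMSO stocks diluted 217-fold. Cellular ATP is then quantified by CellTiter-Glo luminescence after 30 min at room temperature.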

[4] = TOX21_p53_BLA_p5_viability: Viability Assessment in the Tox21 HCT-116 p53 Agonism Beta-lactamase Assay, Phase 5 (AID 2283600)
How it was run: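 Counter-readout for cytotoxicity: ATP-dependent luminescence from CellTiter-Glo, read in the beta-lactamase wells after 30 min at RT, following a 16 h compound exposure at 37C.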

[5] = target: Cellular tumor antigen p53 (Homo sapiens) (UniProt P04637); test: TOX21_p53_BLA_p4_ratio: Tox21 HCT-116 p53 Agonism Beta-lactamase Assay, Ratio, Phase 4 (AID 2283601)
How it was run: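 Signal is the blue/green (460nm/530nm) ratio of cleaved versus uncleaved CCF4-AM substrate, read after 2 h substrate loading. Cells were HCT116 carrying the p53-responsive beta-lactamase reporter, dosed 16 h at 37C, 5% CO2; CellTiter-Glo measured in parallel.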

[6] = target: Cellular tumor antigen p53 (Homo sapiens) (UniProt P04637); test: TOX21_p53_BLA_p3_ratio: Tox21 HCT-116 p53 Agonism Beta-lactamase Assay, Ratio, Phase 3 (AID 2283596)
How it was run: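 HCT116 p53-bla cells (4000/well) given compound in DMSO (217-fold dilution) after 5 h, incubated 16 h at 37C. CCF4-AM substrate 2 h at room temperature; 460/530 nm emission ratio, gain fitted against DMSO.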

[7] = TOX21_p53_BLA_p3_viability: Viability Assessment in the Tox21 HCT-116 p53 Agonism Beta-lactamase Assay, Phase 3 (AID 2283593);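 also: cells exposed to compound for 16 h before reading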
How it was run: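 Cellular ATP was quantified by CellTiter-Glo luminescence, read after 30 min at room temperature. Beforehand, HCT116 cells (4000/well) received compound 5 h post-seeding, 217-fold diluted from DMSO, then incubated 16 h at 37C.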

[8] = Tanguay_ZF_120hpf_MORT_legacy: (Legacy) Oregon State University Tanguay Lab 120 Hour Post-fertilization zebrafish Assay for Mortality (AID 2283633)
How it was run: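 Mortality endpoint from a multiplexed whole-embryo zebrafish screen. Dechorionated wild-type embryos received compound at 6 hpf and remained under static exposure at 28C until 120 hpf, with death noted as a present/absent call.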

[9] = Tanguay_ZF_120hpf_AXIS_legacy: (Legacy) Oregon State University Tanguay Lab 120 Hour Post-fertilization zebrafish Assay for Body Axis Malformation (AID 2283635)
How it was run: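 Static 6–120 hpf chemical exposure of dechorionated wild-type 5D zebrafish, one per well at 28C; morphology endpoint scored binary at 120 hpf relative to DMSO control.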

[10] = Tanguay_ZF_120hpf_SNOU_legacy: (Legacy) Oregon State University Tanguay Lab 120 Hour Post-fertilization zebrafish Assay for Snout Malformation (AID 2283637)
How it was run: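 Snout malformation read as a yes/no call on brightfield images of 120 hpf larvae (Tropical 5D strain). Static exposure began at 6 hpf on dechorionated embryos in 0.64% DMSO, with gain of signal analysed versus DMSO controls.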

[11] = Tanguay_ZF_120hpf_JAW_legacy: (Legacy) Oregon State University Tanguay Lab 120 Hour Post-fertilization zebrafish Assay for Jaw Malformation (AID 2283638)
How it was run: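 Static waterborne exposure of dechorionated wild-type (Tropical 5D) zebrafish from 6 to 120 hpf at 28C, 0.64% DMSO vehicle; 5uM trimethyltin chloride served as positive control. Jaw morphology recorded as binary at 120 hpf.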

[12] = Tanguay_ZF_120hpf_OTIC_legacy: (Legacy) Oregon State University Tanguay Lab 120 Hour Post-fertilization zebrafish Assay for Otic Vesicle Malformation (AID 2283639)
How it was run: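 Tropical 5D wild-type zebrafish embryos were exposed statically in sealed, foil-covered plates at 28C until 120 hpf, with 0.64% (vol/vol) DMSO final. Otic vesicle malformation was scored present/absent by brightfield microscopy, with DMSO as baseline.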

[13] = Tanguay_ZF_120hpf_PE_legacy: (Legacy) Oregon State University Tanguay Lab 120 Hour Post-fertilization zebrafish Assay for Pericardial Edema (AID 2283640)
How it was run: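 Read-out is the presence or absence of pericardial edema at 120 hpf under brightfield, with gain of signal fitted against DMSO controls. Larvae (5D wild-type) were statically exposed at 28C with 0.64% final DMSO.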

[14] = Tanguay_ZF_120hpf_SOMI_legacy: (Legacy) Oregon State University Tanguay Lab 120 Hour Post-fertilization zebrafish Assay for Somite Malformation (AID 2283647)
How it was run: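 5D WT zebrafish; chorion removed 4 hpf; 1 embryo/well from 6 hpf; static exposure to 120 hpf, 28C, 0.64% DMSO final. Endpoint: somite malformation, binary, brightfield. Mortality excluded.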

[15] = Tanguay_ZF_120hpf_PFIN_legacy: (Legacy) Oregon State University Tanguay Lab 120 Hour Post-fertilization zebrafish Assay for Pectoral Fin Malformation (AID 2283648);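 also: each larva judged yes or no for fin defect by brightfield with dead larvae skipped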
How it was run: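 5D WT zebrafish; pronase dechorionation 4 hpf; 1 embryo/well at 6 hpf; static exposure to 120 hpf, 28C, sealed, foil-covered; final DMSO 0.64% v/v; 5 uM trimethyltin chloride positive control; fin defect scored yes/no.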

[16] = Tanguay_ZF_120hpf_CFIN_legacy: (Legacy) Oregon State University Tanguay Lab 120 Hour Post-fertilization zebrafish Assay for Caudal Fin Malformation (AID 2283649)
How it was run: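 Embryos were collected from Tropical 5D wild-type adults and dechorionated at 4 hpf. At 6 hpf each was exposed, one per well, at 0.64% DMSO and 28C. At 120 hpf fin morphology was scored; dead embryos were excluded.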

[17] = Tanguay_ZF_120hpf_PIG_legacy: (Legacy) Oregon State University Tanguay Lab 120 Hour Post-fertilization zebrafish Assay for Pigmentation Malformation (AID 2283650)
How it was run: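 Pronase dechorionation at 4 hpf; embryos plated at 6 hpf, one per well; static exposure, sealed and foil-covered, 28C, to 120 hpf; pigmentation read by brightfield, binary; DMSO 0.64% baseline, 5uM trimethyltin chloride positive control.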

[18] = Tanguay_ZF_120hpf_YSE_legacy: (Legacy) Oregon State University Tanguay Lab 120 Hour Post-fertilization zebrafish Assay for Yolk Sac Edema (AID 2283634)
How it was run: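 Readout: presence or absence of yolk sac edema at 120 hpf, fitted upward against DMSO controls. Exposure ran statically from 6 hpf in dechorionated embryos kept at 28C.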

[19] = Tanguay_ZF_120hpf_BRAI_legacy: (Legacy) Oregon State University Tanguay Lab 120 Hour Post-fertilization zebrafish Assay for Brain Malformation (AID 2283641)
How it was run: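 Brain malformation in Tropical 5D zebrafish was recorded as a binary endpoint after static compound exposure from early development to 120 hpf at 28C. Activity was analysed against DMSO as negative control.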

Measured: AC50

CCCCCCCCCC(C)=O
inactive: [1] | [2]

Nc1ccnc(=O)[nH]1
inactive: [1] | [3] | [4] | [5]

O=S(=O)(O)c1ccc(Nc2nc(Nc3ccc(C=Cc4ccc(Nc5nc(Nc6ccc(S(=O)(=O)O)cc6)nc(N(CCO)CCO)n5)cc4S(=O)(=O)O)c(S(=O)(=O)O)c3)nc(N(CCO)CCO)n2)cc1
inactive: [1]
active: [6] 41.3 µM | [2] 42.6 µM | [5] 37.1 µM

CC=C(C)C=CC=C(C)C
inactive: [7] | [6] | [3] | [2] | [5]

CCC[Si](OC)(OC)OC
inactive: [7] | [6] | [3] | [2] | [5]

COC(C=C(C)CCC=C(C)C)OC
inactive: [1] | [6] | [2] | [4] | [5]

CC1=CCC(C(C)C)C=C1 (stereo not drawn)
inactive: [7]

CCCc1ccc(O)c(OC)c1
inactive: [1] | [6] | [2] | [4] | [5]

CC1CC(=O)CC(C)(C)C1 (stereo not drawn)
inactive: [1] | [6] | [2] | [4] | [5]

CC(C)C(=O)OCCOc1ccccc1
inactive: [1] | [6] | [2] | [4] | [5]

C=C(C)C(=O)OCCCCCCCCCCCC
inactive: [1] | [6] | [3] | [2] | [4] | [5]

CCCCOC(=O)C(C)CC (stereo not drawn)
inactive: [1] | [6] | [3] | [2] | [4] | [5]

Nc1ccc(C(=O)O)cc1
not listed: [3] | [7] | [18] | [19]
inactive: all other assays above

CCC(C)C(=O)OCCc1ccccc1 (stereo not drawn)
inactive: [1] | [6] | [2] | [4]

CCCCNS(=O)(=O)c1ccc(C)cc1
inactive: [1] | [6] | [3] | [2] | [5]

CO[Si](C)(C)OC
inactive: [1] | [3] | [2] | [4] | [5]

N#Cc1ccc(C2CCCc3cncn32)cc1 (stereo not drawn)
inactive: [1] | [2] | [4] | [5]

C=C[Si](OCCOC)(OCCOC)OCCOC
inactive: [7] | [6] | [3] | [2] | [4]

CC1=CC(C)C(C=O)CC1 (stereo not drawn)
inactive: [1] | [6] | [2] | [5]

Cc1cccc(C(C)(C)C)c1O
inactive: [1] | [6] | [3] | [2] | [4] | [5]

CCCCOCC(C)O (stereo not drawn)
inactive: [1] | [6] | [2] | [4]

C[Si]1(C)O[Si](C)(C)O[Si](C)(C)O[Si](C)(C)O[Si](C)(C)O1
inactive: [1] | [4] | [5]

Cc1ccc([N+](=O)[O-])cc1N
not listed: [3] | [7]
inactive: all other assays above

CC1=C(O)C(=O)C(C)O1 (stereo not drawn)
inactive: [1] | [2] | [4] | [5]

CCCCCCCCCCCCCCCCCCOS(=O)(=O)O
active: [7] 66.9 µM | [6] 86.5 µM
inactive: [3] | [2] | [4] | [5]

CC(=O)OCC=C(C)C
inactive: [1] | [6] | [3] | [2] | [4] | [5]

C=C(C)C1CC=C(C)CC1 (stereo not drawn)
inactive: [7] | [6] | [3] | [2] | [4] | [5]

C=CCCCCCCCCO
inactive: [1] | [6] | [3] | [2] | [4] | [5]

O=C(OCCc1ccccc1)c1ccccc1
inactive: [1] | [6] | [3] | [2] | [5]
